Results: article PMC4336329 (PLoS ONE, 2015)
Out of some 310,000 compounds screened, about 14,000 (4.5%) showed an effect of 50% or more. The effect is printed as a negative number. What follows is part of a selection rich in strong results, with near analogues and random picks from the rest.

Each molecule was assayed against human ether-à-go-go-related gene (hERG) potassium channel (human, UniProt Q12809) (assay: primary screen, population patch clamp on CHO cells stably expressing hERG; higher = less effect of the substance).
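Note: peak tail current of the secondary pulse compared with the same well before compound.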

Chain of human ether-à-go-go-related gene (hERG) potassium channel (Q12809 whole entry, looked up): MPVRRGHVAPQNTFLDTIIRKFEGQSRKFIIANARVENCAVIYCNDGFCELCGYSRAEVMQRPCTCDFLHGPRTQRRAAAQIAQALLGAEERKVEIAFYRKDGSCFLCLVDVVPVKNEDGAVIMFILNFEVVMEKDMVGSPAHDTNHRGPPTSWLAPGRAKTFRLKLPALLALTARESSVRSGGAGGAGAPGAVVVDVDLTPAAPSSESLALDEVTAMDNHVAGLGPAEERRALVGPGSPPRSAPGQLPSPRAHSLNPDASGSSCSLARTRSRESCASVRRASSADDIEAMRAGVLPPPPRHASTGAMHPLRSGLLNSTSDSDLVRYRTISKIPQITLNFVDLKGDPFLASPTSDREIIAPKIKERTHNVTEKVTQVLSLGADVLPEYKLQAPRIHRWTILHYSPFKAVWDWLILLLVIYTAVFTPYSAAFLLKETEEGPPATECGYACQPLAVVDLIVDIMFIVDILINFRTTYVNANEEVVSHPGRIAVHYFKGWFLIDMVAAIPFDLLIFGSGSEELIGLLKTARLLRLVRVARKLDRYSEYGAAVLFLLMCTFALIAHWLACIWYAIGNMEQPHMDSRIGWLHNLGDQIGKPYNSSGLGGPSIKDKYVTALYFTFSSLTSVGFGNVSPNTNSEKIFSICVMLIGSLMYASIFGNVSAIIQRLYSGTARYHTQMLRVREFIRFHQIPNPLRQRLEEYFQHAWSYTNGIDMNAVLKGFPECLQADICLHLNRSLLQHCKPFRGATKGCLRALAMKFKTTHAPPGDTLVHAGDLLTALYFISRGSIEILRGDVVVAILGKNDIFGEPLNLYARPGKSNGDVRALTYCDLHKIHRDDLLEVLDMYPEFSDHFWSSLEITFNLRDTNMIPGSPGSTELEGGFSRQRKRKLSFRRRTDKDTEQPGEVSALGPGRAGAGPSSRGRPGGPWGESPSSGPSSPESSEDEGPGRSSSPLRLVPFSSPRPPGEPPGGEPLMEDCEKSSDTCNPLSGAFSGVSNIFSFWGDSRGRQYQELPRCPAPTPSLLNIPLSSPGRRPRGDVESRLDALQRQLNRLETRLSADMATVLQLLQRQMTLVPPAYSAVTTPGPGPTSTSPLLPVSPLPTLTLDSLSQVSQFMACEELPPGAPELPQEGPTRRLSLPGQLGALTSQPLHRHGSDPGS

SMILES | hERG current change (%, negative = inhibition) at 10uM [%]
NC1=NC[C@@H](Cc2ccc(O)cc2)N1CCCCC1CCCCC1 | -18.6
CCCC(=O)Nc1ccccc1N1CCN(C(=O)c2ccccc2)CC1 | -46
Cn1c(NC(=O)C[n+]2cc(-c3ccc(Cl)cc3)n3c2CCC3)cc(=O)n(C)c1=O.[Cl-] | 11.3
N#C/C(=C\c1ccco1)C(=O)NCc1ccccc1 | 4.87
C=C1CCC[C@]2(C)C[C@H]3OC(=O)C(CNC(C)CC)[C@H]3CC12 (stereo partly shown) | 0.523
CC(Cc1n[nH]c(=S)n1N)c1ccccc1 (stereo not shown) | 19.8
CCOC(=O)c1ccc(NC(=O)N2CCN(c3ccccc3OC)CC2)cc1 | 11.4
COc1ccc(NC(=O)c2sccc2-n2cccc2)cc1 | 3.64
O=C(O)CCN=CC1=C(O)CC(c2ccccc2)CC1=O (stereo not shown) | 3.13
COc1ccc(C(CNc2nc(-c3cccnc3)nc3ccccc23)N(C)C)cc1 (stereo not shown) | -59.2
Cn1nc(-c2ccc(N3CCOCC3)c(NS(=O)(=O)c3ccccc3)c2)c2ccccc2c1=O | -15.6
CCOC(=O)N1CCC(N(CCN(C)C)C(=S)Nc2cccc(Cl)c2C)CC1 | 12.5
CCc1cc(C(=O)OC)c(NC(=O)CC2SC(N)=NC2=O)s1 (stereo not shown) | -6.56
Cc1ccc(C(=O)N(CCCN(C)C)c2nc3ccc(Cl)cc3s2)cc1C.Cl | -56.4
COCCNC(=O)CSc1ncnc2sc(-c3ccccc3)cc12 | 2.83
CC(C)c1ccc(NC(=O)c2cccc(NC3=NC4CS(=O)(=O)CC4S3)c2)cc1 (stereo not shown) | -11.1
c1ccc(N2CCN(Cc3cnc(N4CCOCC4)s3)CC2)cc1 | 29.4
Cc1cccc2cc(CN(Cc3cccnc3)C(=S)NCCCN(C)C)c(=O)[nH]c12 | 3.93
CN1CCN(C(=O)C2=C[C@@H](C3CC3)C[C@@H](OCc3ccc(CO)cc3)O2)CC1 | 16.5
COc1ccc(SC[C@H](Cc2ccccc2)N2CC[C@@H](C)CCC2=O)cc1 | -20.1
Cl.OCCNc1nc(-c2ccccc2)nc2ccccc12 | 2.57
CCC1CCCCN1CC(=O)c1c(C)[nH]c2ccc(OC)cc12 (stereo not shown) | -20.6
Cn1c(SCc2nc3ccccc3s2)nnc1-c1cccs1 | -36

SMILES | hERG current change (%, negative = inhibition) at 10uM [%]
CC1CCCN(CCCNC(=O)CN2C(=O)COc3ccccc32)C1 (stereo not shown) | -4.59
CC1=C(C)C(OCCBr)N(c2cc(O)c(Cl)cc2F)C1=O (stereo not shown) | 4.66
CN(Cc1ccc(F)cc1)C(=O)c1ccc(NS(=O)(=O)c2ccc3[nH]c(=O)[nH]c3c2)cc1 | 12.1
CC[n+]1c(C)n(-c2ccccc2)c2ccc(NC(C)=O)cc21.[I-] | 11
CC(C)C(C(=O)NCC1CCCO1)N(Cc1ccccc1)C(=O)CNS(=O)(=O)c1ccccc1 (stereo not shown) | 18.4
CCCCCCn1c(SCCC)nc2c1c(=O)[nH]c(=O)n2C | -9.85
CCN(CC)CCN(Cc1cc2ccc(C)cc2[nH]c1=O)C(=S)Nc1ccccc1C(=O)OC | -64.2
COc1cc(OC)cc(C(=O)N[C@H](C(=O)NCc2ccccc2)C(C)C)c1 | 7.08
CCOC(=O)c1oc2ccc(CNC(C)(C)C)c(Cl)c2c1C.O=C(O)C(=O)O | -5.61
CCN(c1ccccc1)S(=O)(=O)c1cccc(C(=O)NCC(c2ccco2)N2CCCC2)c1 (stereo not shown) | -59.3
COC(=O)CCCc1nc2ccccc2s1 | 8.7
COc1ccc(C2/C(=C(/O)c3ccccc3)C(=O)C(=O)N2CCO)cc1 (stereo not shown) | -21.1
O=C(Nc1ccc(Cl)cc1C(=O)NCC1CCCO1)c1ccc(Cl)cc1Cl (stereo not shown) | -10.2
CCC(=O)N(CC)c1nc(-c2cc(OC)ccc2OC)cs1 | 15
Cn1c(C(=O)OCC(=O)NCc2cccs2)cc2sccc21 | 3.37
CCCCOC(=O)c1ccc(NC(=O)c2ocnc2C)cc1 | -8.8
Cn1c(=O)c2c(nc(CN3CCc4ccccc4C3)n2Cc2cccc(Cl)c2)n(C)c1=O | -53.9
COc1ccc(-c2nnc(SCC(=O)NCC3CCCO3)n2C)cc1 (stereo not shown) | 9.8
CCCOc1cccc(C(=O)Nc2ccc3c(c2)OCCO3)c1 | 0.786
COc1ccc(NC(C)=[N+](C)CCNS(=O)(=O)c2ccc(Cl)cc2)cc1Cl.[I-] | -69.5
OCCOCCn1c(CCNc2nc(-c3ccc(F)cc3)cs2)nc2cc(C(F)(F)F)ccc21 | -61.1
O=C(CN1C(=O)NC(Cc2ccccc2)C1=O)Nc1ccc(OC(F)F)cc1 (stereo not shown) | -66.9
O=C(c1ccc(CN2CCOCC2)cc1)N1CCC(Cc2ccccc2)CC1 | -3.35

SMILES | hERG current change (%, negative = inhibition) at 10uM [%]
COc1ccc(N2CCN(C(=O)c3ccc(F)cc3)CC2)c([N+](=O)[O-])c1 | -70.1
O=C(NNC(=O)c1cccc(O)c1)Nc1ccc([N+](=O)[O-])cc1 | 16.3
CCCn1c2ccc(F)cc2c2nnc(NN)nc21 | -1.94
O=S(=O)(c1ccccc1)N1CCN(CCc2ccccc2)CC1 | 14.2
CCN(CC)CCCNC(=O)c1ccc(N2CCCCC2)c(NS(=O)(=O)c2ccc(C)cc2)c1 | -69.2
COc1ccccc1NC(=O)Nc1nc(CC(=O)Nc2cccc(F)c2)cs1 | -3.26
COc1cc(CNc2ncc(-c3ccc(Br)cc3)n2C)cc(OC)c1OC.O=C(O)C(=O)O | -49.9
CC1(C)CC(=O)C(=Cc2cn(-c3ccccc3)nc2-c2ccccc2)C(=O)C1 | -24.1
Cc1ccccc1C(=O)Nc1ccccc1N1CCN(C(=O)c2ccccc2)CC1 | -74
CCn1cc(C(=O)N2CC(C)CC(C)C2)c(=O)c2cc(S(=O)(=O)N(C)C)ccc21 (stereo not shown) | -8.98
Cc1cc(S(=O)(=O)NCC(C)C)ccc1OCC(=O)NCC1CCCO1 (stereo not shown) | 8.03
Cc1ccc(CNC(=O)C2CCC(=O)N(CCc3ccc(Cl)cc3)C2)cc1 (stereo not shown) | -40.2
N=C1C(c2nc(-c3ccc(Cl)cc3)cs2)=C(O)CN1NC(=O)c1ccc(O)cc1 | 4.02
CCCn1c2ccccc2c2cnn(CC(=O)NC3CCCCC3C)c(=O)c21 (stereo not shown) | 11.7
Cc1ccc(CSCCNC(=O)c2ccccc2)cc1 | -13.6
Cc1c(NN=C(C#N)C#N)c(=O)n(-c2ccccc2)n1C | 13.5
CC(C)(C)NC(=O)COC(=O)c1ccc(Cl)cc1O | 18.8
Cc1cc2nc(N3CCN(C(=O)c4ccco4)CC3)sc2cc1C | 0.152
CCOC(=O)C(NC(=O)CC)(Nc1ccc(S(=O)(=O)Nc2ncccn2)cc1)C(F)(F)F (stereo not shown) | 22.5
CC(C)(C)NC(=O)C(=O)NNC(=O)c1cccc(F)c1 | 18.1
Cn1cc(C(=O)NC2CCCCC2)c(=O)c2cc(S(=O)(=O)N3CCOCC3)ccc21 | 11.8
CC(NC(=O)N(Cc1ccccc1)Cc1ccc2c(c1)OCO2)(C(F)(F)F)C(F)(F)F | 7.8
Cc1ccc(C(=O)Nc2nnc(S(=O)(=O)N3CCC(C)CC3)s2)cc1 | 21.8

SMILES | hERG current change (%, negative = inhibition) at 10uM [%]
O=C(NCc1ccc2c(c1)OCO2)C1Cc2ccccc2CN1C(=O)c1ccco1 (stereo not shown) | -59
O=C(O)C(=O)O.O=[N+]([O-])c1ccc(S(=O)(=O)N2CCN(Cc3c[nH]c4ccccc34)CC2)cc1 | -54.5
O=C(CN1CCN(C(=O)c2ccco2)CC1)Nc1ccc(Cl)c(S(=O)(=O)N2CCOCC2)c1 | -25.6
O=C1/C(=N\S(=O)(=O)c2cccs2)C([n+]2ccccc2)=C([O-])c2ccccc21 | 33.6
CCCCc1ccc2[nH]cc(CCN)c2c1.Cl | -9.69
O=C(COc1ccccc1F)NC1CC1 | 0.681
COc1ccccc1CC(NC(C)=O)C(=O)NC1CCN(C(=O)Nc2ccc(F)cc2)CC1 (stereo not shown) | -1.82
CCOc1nc(-c2ccccc2O)nc2ccccc12 | 2.42
Cc1cc(C)c(S(=O)(=O)Nc2cccc(C(=O)O)c2)cc1S(=O)(=O)Nc1cccc(C(=O)O)c1 | 18.2
CCN(CC(=O)NCc1cccs1)C(=O)c1ccc(-c2ccccc2F)o1 | -71.6
CC(C)C(O)(C#CCN1CCCCC1)C(C)C | -1.16
O=C(NCc1nc2ccccc2[nH]1)C1=C[C@@H](c2ccccc2)C[C@@H](OCCCCO)O1 | -46.5
COCCCNC(=O)c1cc2cc3cc(OC)ccc3nc2o1 | -12.9
CCc1ccc(/C=N/NC(=O)c2nnn(-c3nonc3N)c2CN2CCOCC2)cc1 | -11.6
CCCN(CCC)CCCNC(=O)CN1C(=O)CSc2ccc(S(=O)(=O)N3CCOCC3)cc21 | 20.2
Cc1cc(S(=O)(=O)Nc2ccc(N(C)C)cc2)c(C)s1 | 0.71
COC(=O)c1[nH]c2c(c1C)C(=O)CC(c1ccc(OC)c(OC)c1)C2 (stereo not shown) | -0.262
CC(C)c1ccc(N2CC(C(=O)Nc3nccs3)CC2=O)cc1 (stereo not shown) | 1.98
Cl.Fc1ccc2c(c1)nnn2C1CCN(Cc2nnnn2CCc2ccccc2)CC1 | -61.3
COCCNC(=O)CSc1cc(=O)n(C)c2cc(Cl)ccc12 | 2.04
CCc1nnc(NC(=O)CSc2nnc(-c3ccoc3C)n2-c2ccc(C)cc2)s1 | -26.4
C=C(C)c1cccc(C(C)(C)NC(=O)N2CCN(C/C=C/c3ccccc3)CC2)c1 | -62.9
